Reference: publication PMC4336329 (PLoS ONE, 2015)
The whole screen tested about 310,000 compounds, of which about 14,000 (4.5%) showed an effect of 50% or more. The effect is printed as a negative number. This excerpt belongs to a sample that is enriched for strong results.

Target: human ether-à-go-go-related gene (hERG) potassium channel (human, UniProt Q12809)
Test: primary screen, population patch clamp on CHO cells stably expressing hERG; higher = less effect of the substance
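Further: peak tail current of the secondary pulse compared with the same well before compound.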

Chain of human ether-à-go-go-related gene (hERG) potassium channel (Q12809 whole entry, looked up): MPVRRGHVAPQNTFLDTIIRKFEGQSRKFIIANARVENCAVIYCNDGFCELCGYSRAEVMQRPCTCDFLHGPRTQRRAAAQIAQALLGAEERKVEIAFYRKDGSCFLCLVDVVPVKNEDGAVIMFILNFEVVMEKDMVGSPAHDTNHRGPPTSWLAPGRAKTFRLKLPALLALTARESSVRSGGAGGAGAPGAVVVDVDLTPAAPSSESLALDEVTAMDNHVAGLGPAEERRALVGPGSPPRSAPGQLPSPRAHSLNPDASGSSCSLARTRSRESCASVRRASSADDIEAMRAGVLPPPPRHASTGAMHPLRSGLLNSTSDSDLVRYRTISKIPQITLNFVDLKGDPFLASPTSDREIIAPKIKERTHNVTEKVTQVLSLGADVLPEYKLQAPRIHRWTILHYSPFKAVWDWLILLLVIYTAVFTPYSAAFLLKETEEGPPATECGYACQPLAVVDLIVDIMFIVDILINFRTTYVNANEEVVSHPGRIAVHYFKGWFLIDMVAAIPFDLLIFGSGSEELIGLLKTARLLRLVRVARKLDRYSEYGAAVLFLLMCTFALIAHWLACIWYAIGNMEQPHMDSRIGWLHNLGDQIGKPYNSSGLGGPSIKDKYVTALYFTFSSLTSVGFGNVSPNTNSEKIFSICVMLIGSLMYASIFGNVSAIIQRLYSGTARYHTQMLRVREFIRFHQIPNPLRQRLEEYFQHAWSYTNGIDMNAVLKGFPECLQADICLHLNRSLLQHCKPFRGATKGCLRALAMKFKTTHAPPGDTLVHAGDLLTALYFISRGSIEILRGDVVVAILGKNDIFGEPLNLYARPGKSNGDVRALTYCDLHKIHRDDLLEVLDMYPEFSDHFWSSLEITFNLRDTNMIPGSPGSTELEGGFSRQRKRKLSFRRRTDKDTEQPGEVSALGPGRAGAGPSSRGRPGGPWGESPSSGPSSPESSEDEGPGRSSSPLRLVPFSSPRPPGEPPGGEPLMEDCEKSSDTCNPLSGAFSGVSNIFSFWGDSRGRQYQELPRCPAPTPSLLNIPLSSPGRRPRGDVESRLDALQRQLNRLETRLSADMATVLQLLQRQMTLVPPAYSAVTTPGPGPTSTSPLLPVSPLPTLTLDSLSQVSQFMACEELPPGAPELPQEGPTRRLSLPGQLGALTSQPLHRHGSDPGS

| Compound | hERG current change (%, negative = inhibition) at 10uM [%] |
| --- | --- |
| COc1ccc(C(=O)c2cc([N+](=O)[O-])ccc2N2CCN(C)CC2)cc1 | -58.2 |
| COc1ccc(CNCC(O)(c2ccc(Cl)cc2)c2ccc(Cl)cc2)cc1OC | -30.9 |
| O=C(Nc1ccccc1F)C1CCCN(S(=O)(=O)c2ccccc2)C1 (stereo not shown) | -10.3 |
| CC1(C)CC2CC(C)(CN2C(=O)COC(=O)Cn2[nH]c(=O)c3ccccc3c2=O)C1 (stereo not shown) | 2.26 |
| O=C(Nc1ccc(C(=O)O)cc1)/C(=C\c1ccccc1)NC(=O)c1ccc(Br)cc1 | 7.33 |
| COc1ccc(N2CCN(CCCNC(=O)c3ccc(CS(=O)(=O)c4ccc(OC)cc4)o3)CC2)cc1 | -68.9 |
| CC1=CC(C)(C)N(C(=O)CCl)c2ccccc21 | -39.7 |
| O=C(COC(=O)c1ccco1)NC(c1ccccc1)c1ccccc1 | 3.56 |
| Cc1cc(NC(=O)CN2C(=O)NC(C)(c3ccccc3)C2=O)no1 (stereo not shown) | -55.5 |
| O=C(Nc1ccc(Cl)c(Cl)c1)N(CCCN1CCOCC1)Cc1cccs1 | -78 |
| COc1ccc(N(CC(=O)NC2CC3CCC2C3)S(=O)(=O)c2ccccc2)cc1Cl (stereo not shown) | -19.4 |
| O=C(NCc1cccnc1)c1cccnc1-c1nc2ccccc2s1 | -14 |
| COc1ccc(OC)c(S(=O)(=O)NC2CCN(Cc3ccccc3)CC2)c1 | -4.92 |
| COc1cccc(N2CCN(C3CCCC(C)C3)CC2)c1 (stereo not shown) | -23.8 |
| Cc1oc(-c2cccc(Cl)c2)nc1CS(=O)(=O)CC(=O)NCCN1CCCC1 | -0.675 |
| O=C(N/N=C/c1cccs1)c1ccco1 | 11.8 |
| COc1ccc(C(=O)NCc2nnc(SCC(=O)Nc3cccc(OC)c3)o2)cc1 | -1.25 |
| COc1ccc(CCNC(=O)C2CCC(=O)N2CCc2ccccc2)cc1OC (stereo not shown) | 12.4 |
| C=CCOc1ccccc1CNc1ccccc1C | -15.7 |
| Cc1nn(Cc2cccc(C(=O)N3N=C(C(F)F)CC3(O)C(F)F)c2)c(C)c1[N+](=O)[O-] (stereo not shown) | -19.6 |
| CCN(CC)C(=O)c1cccc(C)c1 | 0.757 |
| CC(C)(C)n1nnnc1C(c1ccc2ncccc2c1)N1CCC(O)CC1 (stereo not shown) | 12.4 |

| Compound | hERG current change (%, negative = inhibition) at 10uM [%] |
| --- | --- |
| C=CCc1cc(OC)ccc1OCCN1CC(C)OC(C)C1.O=C(O)C(=O)O (stereo not shown) | -9.85 |
| COc1ccc(C(c2nnnn2Cc2ccccc2)N2CCN(C(=O)c3ccco3)CC2)cc1OC.Cl (stereo not shown) | -19.9 |
| CC[n+]1c(SC)ccc2cc(OC)ccc21.[O-][Cl+3]([O-])([O-])[O-] | -10.6 |
| Cc1cc(C)cc(C(=O)NC(CC(N)=O)c2ccc(NCCN3CCCC3)c([N+](=O)[O-])c2)c1 (stereo not shown) | 10.5 |
| CC(NC(=O)CSc1nnc(CC(=O)Nc2ccc(Cl)c(Cl)c2)n1C)c1ccccc1 (stereo not shown) | 4.55 |
| CN(C)c1oc(/C=C/c2ccccc2)nc1C#N | 8.93 |
| COc1ccccc1C(=O)OCC(=O)Nc1cc(S(=O)(=O)N2CCOCC2)ccc1N1CCCC1 | -7.82 |
| COc1ccc(C2C(C#N)=C(N)Nc3onc(C(C)(C)C)c32)c(OC)c1 (stereo not shown) | 3.15 |
| O=C(Nc1cccc2ncccc12)c1cccnc1 | 14.5 |
| COc1ccc(C(CCNCc2ccc(OC(C)C)cc2)C(C)C)cc1 (stereo not shown) | -39 |
| CN(CCN1CCOCC1)Cc1nc(-c2ccc(Cl)cc2)no1 | -28.1 |
| Clc1ccc(/C=N/c2c(-c3ccc(Cl)cc3)nc3n2CCS3)cc1 | 1.1 |
| Cn1c(SCC#N)nnc1-c1ccc2c(c1)OCO2 | 16.9 |
| N#C/C(C(=O)N1CCOCC1)=c1/s/c(=C\c2ccccn2)c(=O)n1-c1ccccc1 | 17.6 |
| CN(C)S(=O)(=O)c1cccc(COC(=O)c2cc([N+](=O)[O-])ccc2N2CCOCC2)c1 | -52.7 |
| Cc1ccc(C(CNS(=O)(=O)c2ccc(Cl)cc2)N2CCN(C)CC2)cc1 (stereo not shown) | -72.8 |
| COc1ccc(-c2occ(C(=O)O)c2C(=O)O)cc1 | -3.07 |
| COCCNc1ccc([N+](=O)[O-])cc1C(=O)Nc1cccc(C)n1 | -62.7 |
| COc1cccc(/C=N/Nc2cc(Cl)nc(C)n2)c1O | 20.8 |
| Cc1ccc2cc(CNC(C)C)c(=O)[nH]c2c1 | -9.38 |
| CCOc1cc(-c2nc3ccccc3s2)ccc1O | 4.57 |
| CN(CC(=O)Nc1c(Cl)cccc1Cl)C(=O)CC1OC(=O)c2ccccc21 (stereo not shown) | -2.8 |

| Compound | hERG current change (%, negative = inhibition) at 10uM [%] |
| --- | --- |
| O=C(NCCN1CCCCC1)Nc1ccc(Cl)cc1 | -33.7 |
| CN1CCN(CC(=O)Nc2ccc(S(=O)(=O)N(C)C)cc2)CC1.O=C(O)C(=O)O | 6.74 |
| CN(C)C(CNC(C(=O)Nc1ccc(F)cc1)c1ccccc1)c1ccccc1 (stereo not shown) | -70.6 |
| CN(Cc1ccccc1)C(=O)C1CCCN(c2ncnc3c2nc2n3CCCCC2)C1 (stereo not shown) | -66 |
| CCOc1ccc(NC(=O)CSc2n[nH]c(N)n2)c([N+](=O)[O-])c1 | -6.62 |
| CCOc1cccc(C(=O)NC(=S)Nc2cccc(C)c2)c1 | 6.87 |
| Cc1ccccc1N/N=C/c1sc(=O)n(Cc2cccc(C(=O)O)c2)c1Cl | 38.9 |
| COC(=O)CN1C(=O)[C@H]2[C@@H](c3ccc(C)o3)N3C(=O)CN(Cc4ccccn4)C(=O)[C@@]3(Cc3ccccc3)[C@H]2C1=O | 21.5 |
| COc1ccc(C(=O)NC2CC2)cc1OC1CCN(Cc2ccc(F)c(F)c2)CC1 | -75.2 |
| CCC(OCC(O)CN1CCN(CCN2C(=O)c3cccc4cccc(c34)C2=O)CC1)c1ccccc1.Cl (stereo not shown) | -58.4 |
| CC(=O)Nc1ccc(S(=O)(=O)N2CCSC2)cc1 | 1.65 |
| CS(=O)(=O)c1ccc(N2CCN(S(=O)(=O)c3cccs3)CC2)c([N+](=O)[O-])c1 | -67.1 |
| Oc1ccc(N=Nc2ccc3c(c2)OCCO3)c(O)c1 | 22.6 |
| NS(=O)(=O)c1c(Sc2ccccc2C(=O)O)ccc2ccccc12 | 28.4 |
| CCc1nn(CC(=O)NCCCN(CC)CC)c(=O)c2cc3sc(C)cc3n12 | 7.73 |
| CCCCc1cc(=O)oc2cc(C)cc(OCC(=O)NCc3cccnc3)c12 | -54.1 |
| O=C(CSCc1ccc([N+](=O)[O-])cc1)N/N=C/c1ccncc1 | -49.1 |
| COc1ccc(Cl)cc1NC(=O)C(C)Sc1nnc(C2CC2)n1C1CC1 (stereo not shown) | -69.5 |
| O=[N+]([O-])c1ccc(N2CCCCCC2)c2ncccc12 | 5.54 |
| COc1ccccc1CNC(=O)COC(=O)c1cc(=O)[nH]c2ccccc12 | 1.03 |
| Cc1cc(C)n(-c2nnc(C)n2NS(C)(=O)=O)n1 | 14.6 |
| OC(CN1C2=NCCN2c2ccccc21)c1ccc(Br)cc1 (stereo not shown) | -71 |

| Compound | hERG current change (%, negative = inhibition) at 10uM [%] |
| --- | --- |
| CSc1ccc(CN(C)C(C)C(=O)Nc2ccc(F)c(F)c2F)cc1 (stereo not shown) | 15.3 |
| COc1cccc(CC2(CO)CCN(Cc3cnc(-c4cccc(C)c4)nc3)CC2)c1 | -19.9 |
| CS(=O)(=O)c1ccc(N2CCN(C3CC(=O)NC3=O)CC2)cc1 (stereo not shown) | 13.1 |
| COc1ccc(-c2[nH]ncc2CN2CCC(C(=O)c3ccc(F)cc3)CC2)cc1 | -76.2 |
| COc1ccc(OCCN2CCN(C3CC(=O)N(CCC(C)C)C3=O)CC2)cc1 (stereo not shown) | -63.4 |
| O=C(c1ccc(Cl)c(S(=O)(=O)N2CCOCC2)c1)N1CCN(Cc2ccccc2)CC1 | -25.3 |
| Cc1cc(OCc2nc3ccccc3s2)ccc1N | -1.17 |
| CC1(C)CC(=O)C(C(c2ccc(Br)cc2)C2C(=O)CC(C)(C)CC2=O)C(=O)C1 | 0.769 |
| CCCN(CCC)C(=O)C1CCC(CNS(=O)(=O)c2cccc3nsnc23)CC1 (stereo not shown) | -69.5 |
| Nc1nc(NC(=O)/C=C\C(=O)O)nn1-c1ccccc1 | 27.8 |
| Cc1ccc(S(=O)(=O)NNC(=O)C2COc3ccccc3O2)cc1 (stereo not shown) | 5.24 |
| NC(=O)C1CCN(C(=O)CSc2nc3ccccc3[nH]2)CC1 | 4.06 |
| COCCNc1nc(SCC(=O)N2CCN(c3ccccc3)CC2)nc2ccccc12 | -86.9 |
| COc1ccc(CCNC(=O)C2CCN(C(=O)c3ccc(Cl)cc3)CC2)cc1 | -12.8 |
| COc1ccc(C2c3sc(=O)[nH]c3SC3C4CCC(C4)C23)cc1OC (stereo not shown) | -17.5 |
| CCOc1ccc2nc(NCCNC(=O)C(C)(C)C)c(C)cc2c1 | -46.1 |
| COCCCN(CC(=O)O)S(=O)(=O)c1cccc(Cl)c1 | 16.3 |
| O=C(COC(=O)c1ccc(Cl)c(S(=O)(=O)N2CCCCC2)c1)NCC1CCCO1 (stereo not shown) | -14.1 |
| COc1ccc(S(=O)(=O)N2CCC(C(=O)NC3(C)CCS(=O)(=O)C3)CC2)cc1OC (stereo not shown) | 7.87 |
| CCCCOC(=O)c1ccc(Nc2ccc([N+](=O)[O-])cn2)cc1 | 14.5 |
| CCOc1c(CNCCCSc2nc(C)cc(C)n2)cccc1OC.Cl | -11.1 |
| COc1cccc(NC(=O)C2CC2)c1 | 2.97 |
